Source: PubChem BioAssay (several laboratories)
Rows were chosen to be rich in hits. Some 2.3% of all compounds tested hit in one or more screens of this group.
MEKK3 PB1 HTS – MEKK3-MEK5 PB1 interaction, increase or decrease. Q99759. bead-based flow cytometry, Alexa488-MEK5 binding to MEKK3; actives lie on both sides; 0 = blocked by unlabeled MEK5, 100 = vehicle. binding response (% of control), % at 10 µM. actives 1.4% (n = 290,000). AID 1529;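 active means binding response more than 3 SD above or below the average of its plate-row segment, actives on both sides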;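 further: Alexa488 bead fluorescence after subtracting the streptavidin-only scavenger bead signal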
MEKK2 mut-MEK5 – signal of MEK5 binding to mutant human MEKK2 PB1 domain; AID 1530; percent response, % at 10 µM; actives 0.35% (n = 290,000); bead flow cytometry, Alexa488-MEK5 binding to MEKK2 mutant; in the data active means percent response above about 24%, passing the limit was not always enough
UBC13 polyUb – blocks human UBC13 polyubiquitin chain formation; P61088; TR-FRET; actives 0.47% (n = 330,000); inhibition, % at 20 µM; in the data active means inhibition above about 45%, passing the limit was not always enough
Target sequence (P61088 whole entry, looked up): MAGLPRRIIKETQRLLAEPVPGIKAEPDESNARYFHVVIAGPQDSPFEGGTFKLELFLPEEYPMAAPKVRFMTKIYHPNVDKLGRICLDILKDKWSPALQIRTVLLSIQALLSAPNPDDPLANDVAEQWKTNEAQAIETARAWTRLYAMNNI
MEKK2wt PB1 HTS – raises or lowers MEK5 binding to wildtype human MEKK2 PB1 domain | Q9Y2U5 | bead flow cytometry, Alexa488-MEK5 binding to MEKK2 WT; actives lie on both sides | binding response (% of control), % at 10 µM | actives 1.1% (n = 290,000); in the data active means binding response below about 67% or above about 130%
MEKK2wt confirm – raises or lowers MEK5 binding to wildtype human MEKK2, retest; bead flow cytometry, Alexa488-MEK5 binding to MEKK2 WT; actives lie on both sides; binding response (% of control), % at 10 µM; AID 1892; shares compounds with MEKK3 PB1 HTS; actives 2.4% (n = 5,900); in the data active means binding response below about 16% or above about 210%; inactive means in between
MEKK2mut-MEK5 – signal of MEK5 binding to mutant human MEKK2, retest; percent response, % at 10 µM; shares compounds with MEKK3 PB1 HTS; actives 2% (n = 5,900); bead flow cytometry, Alexa488-MEK5 binding to MEKK2 mutant; in the data active means percent response mostly above about 71%, no sharp cut-off; inactive means mostly below about 38%;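 further: higher means compound restores mutant binding toward wildtype level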
MEKK3 confirm – MEKK3-MEK5 PB1 inhibition, single concentration confirmation; shares compounds with MEKK3 PB1 HTS; bead flow cytometry, Alexa488-MEK5 binding to MEKK3; active compounds read low; binding response (% of control), % at 10 µM; actives 1.8% (n = 5,900); AID 1894;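 active means binding response below 72% of control, or above a set upper limit, though filed actives all read lower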;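 further: 100% = DMSO only wells and 0% = binding blocked by excess unlabeled MEK5; lower values mean stronger disruption of MEK5 binding to MEKK3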
* hit, by the source's call; nt = not tested or not shown; [ ] = another dose, or the depositor's remark.

SMILES	MEKK3 PB1 HTS	MEKK2 mut-MEK5	UBC13 polyUb	MEKK2wt PB1 HTS	MEKK2wt confirm	MEKK2mut-MEK5	MEKK3 confirm
CN1CCN(Cc2cc(Cl)c3cccnc3c2OC(=O)c2cccs2)CC1	72.0*[inhibitor]	-1.0	-1.5	94.0	105.0	-1.0	100.0
Cc1ccc(C(=O)Nc2ncc3c(Cl)cccc3n2)cc1	109.0	25.0*	-2.2	109.0	104.0	2.0	105.0
Cc1ccc2[nH]c(=O)c(CN(Cc3cccs3)C(=S)NCc3ccco3)cc2c1	130.0*	1.0	2.5	100.0	96.0	-5.0	100.0
CCN(C(=O)COC(=O)COc1ccccc1Cl)c1c(N)n(Cc2ccccc2)c(=O)[nH]c1=O	nt	nt	14.5	nt	nt	nt	nt
O=C(NCc1ccccc1)C1CCC(CNc2c(N3CCCCC3)c(=O)c2=O)CC1 (configuration not stated)	70.0*[inhibitor]	-7.0	-14.5	77.0	102.0	2.0	103.0
Brc1ccc(C2=Nc3cccc4cccc(c34)N2)o1	142.0*	2.0	-43.1	109.0	99.0	3.0	98.0
Cc1ccc(OCCCCN2CCc3ccccc3C2)cc1	111.0	19.0	6.2	120.0	nt	nt	nt
COc1ccc(N2C(=O)CC(Sc3nc(C)cc(C)c3C#N)C2=O)cc1 (configuration not stated)	1.0*[inhibitor]	-3.0	0.2	-7.0*[inhibitor]	102.0	2.0	106.0
O=[N+]([O-])c1ccc(/C=C/C2=NN(c3ccccc3)C(c3ccco3)C2)o1 (configuration not stated)	15.0*[inhibitor]	44.0	nt	nt	29.0	-52.0	20.0*
O=C(O)c1ccc(N2C(=O)Nc3ccccc3N2O)cc1	104.0	4.0	2.0	104.0	nt	nt	nt
N=C1/C(=C/c2cccn2Cc2ccc(Cl)cc2)C(=O)N=C2SC=CN12	129.0*	-1.0	-17.0	107.0	112.0	5.0	109.0
CC(C)(C)n1ncc2c(=O)n(Cc3ccc(Cl)cc3Cl)cnc21	2.0*[inhibitor]	-69.0	10.8	2.0*[inhibitor]	105.0	-1.0	105.0
CSc1ccc(CNCCCSc2ncccn2)cc1	111.0	25.0*	10.3	147.0*	114.0	4.0	105.0
O=C(c1coc2ccccc2c1=O)N1CCN(c2cccc(C(F)(F)F)c2)CC1	nt	nt	1.6	nt	nt	nt	nt
Cc1ccccc1N=C/C=C1\N(C)c2ccccc2C1(C)C	94.0	-2.0	2.2	75.0	nt	nt	nt
O=C(NCCNC(=O)c1ccco1)c1ccco1	99.0	2.0	-6.2	99.0	nt	nt	nt
OCCNc1nc2ccccc2n1CC(O)c1ccccc1 (configuration not stated)	100.0	-6.0	-13.7	95.0	nt	nt	nt
Cn1cccc2[nH]c(=O)nc1-2	98.0	-2.0	6.6	96.0	nt	nt	nt
Cc1ccc(NC(=S)N2CCCC(CO)C2)c(C)c1 (configuration not stated)	99.0	-1.0	-16.3	98.0	nt	nt	nt
CCOc1ccc(Br)cc1S(=O)(=O)Nc1ccc(Cl)c(S(=O)(=O)N(CC)c2ccccc2)c1	102.0	-2.0	2.9	100.0	nt	nt	nt
Cc1ccc(C(=O)N2C(=S)C(c3ccc(F)cc3)=NC23CCN(C)CC3)cc1	106.0	23.0	-6.6	151.0*	110.0	6.0	101.0
CCc1ccc(OCc2n[nH]c(=S)n2C(C)CCCC(C)C)cc1 (configuration not stated)	95.0	-3.0	3.0	90.0	nt	nt	nt
Cc1cccc(/C=N/c2sc3c(c2C(=O)OC(C)(C)C)CCN(C)C3)c1O	112.0	42.0	28.5	141.0*	146.0	25.0	108.0
COc1ccc(/C(C)=N\NS(=O)(=O)c2ccccc2)cc1OC	132.0*	1.0	-1.4	110.0	99.0	-1.0	105.0
COc1cc(C(=O)NCCN2CCCC2)cc(OC)c1OC	98.0	5.0	-2.0	105.0	nt	nt	nt
